Reference: PubChem BioAssay AID425 (Sanford-Burnham Center for Chemical Genomics, 2006)
Where “and” joins values, the source holds several entries; their conditions need not be identical. Equal values may be shown once. The whole screen tested about 110,000 compounds, of which about 190 (0.17%) were called active. Cut-off read from the data, not from the text of the source: active = inhibition above about 50%; inactive = the rest. The sample as a whole holds a higher share of actives than the screen did. Measured potencies and affinities stand elsewhere.

What follows are molecules tested against Dual specificity protein phosphatase 6 (Rattus norvegicus) (UniProt Q64346) (assay: MKP-3 phosphatase inhibitors, primary screen, biochemical, rat enzyme, in vitro (AID 425;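 note: plate controls were vehicle for no effect and reference inhibitor for full effect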)). Details: recombinant MKP-3 phosphatase activity, fluorescence; at 20 µM; hits give high values.
Dual specificity protein phosphatase 6 (Rattus norvegicus), sequence (Q64346 whole entry, looked up): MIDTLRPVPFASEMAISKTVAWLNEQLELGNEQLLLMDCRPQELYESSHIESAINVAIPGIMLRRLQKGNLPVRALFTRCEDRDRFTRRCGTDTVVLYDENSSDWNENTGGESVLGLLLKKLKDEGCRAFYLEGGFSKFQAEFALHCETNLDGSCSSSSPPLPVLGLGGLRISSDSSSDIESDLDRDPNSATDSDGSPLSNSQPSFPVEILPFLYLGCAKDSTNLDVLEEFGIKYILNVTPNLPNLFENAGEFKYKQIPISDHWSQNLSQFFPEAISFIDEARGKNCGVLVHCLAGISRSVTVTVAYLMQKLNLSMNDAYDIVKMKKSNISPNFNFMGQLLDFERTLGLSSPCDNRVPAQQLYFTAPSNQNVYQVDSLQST
In the case of COc1ccc(C2=NN(CN3C(=O)C(=O)c4ccccc43)C(c3ccccc3)C2)cc1 (configuration not stated), the inhibition is reported as 1.1% (inactive). For O=C1C=CC2=C3Oc4c(ccc5cc(O)ccc45)C(c4ccccc4C(=O)O)C3C=CC2=C1 (configuration not stated), the inhibition was 82.7% (active). O=C1C=C/C(=N\S(=O)(=O)c2ccc(F)cc2)c2ccccc21 was tested, and the inhibition was -2% (inactive). CCCCSc1nc(C)c(CC(=O)OC)c(=O)[nH]1 was tested, and the inhibition was -20.2% (inactive). O=C1C=Cc2ccccc2/C1=N/Oc1ccc2noc3c2c1C(=O)c1ccccc1-3 was tested, and the inhibition was 65.3% (active). CN(C)CCCNC(=O)c1ccc2sc3cc(=O)c(N)cc-3nc2c1 was tested, and the inhibition was 84.1% (active). With CCSc1nc(N)c2c3c(sc2n1)COC(C)(CC)C3 (configuration not stated) the inhibition was 3.9% (inactive). With Cn1c(/C=C/c2ccc(Br)cc2)nc2ccccc2c1=O the inhibition was 0.8% (inactive). In the case of CCOCCOC(=O)c1ccc(NC(=O)/C=C/c2ccc(OC)c(Br)c2)cc1, the inhibition is reported as 2.5% (inactive). With COc1ccc(C2CC(=O)C3=C(C2)Nc2ccccc2NC3c2cccs2)cc1 (configuration not stated) the inhibition was 3.6% (inactive). For CCCCNCCCOc1ccccc1CC, the inhibition was -0.3% (inactive). CCOC(=O)N1CCC(N2C(=O)c3ccccc3C2=O)CC1 was tested, and the inhibition was 1.8% (inactive). In the case of Cc1ccc(S(=O)(=O)NC(=O)N2CCc3ccccc32)cc1, the inhibition is reported as 4.5% (inactive). For CC(C)(C)c1cc(Br)ccc1OCC(=O)Nc1ccc2c(c1)OCCO2, the inhibition was 6.4% (inactive). CCOC(=O)CNC(=S)Nc1ccc(F)cc1 was tested, and the inhibition was 1.8% (inactive). In the case of Cc1ccc(S(=O)(=O)NCC(C)NS(=O)(=O)c2ccc(C)cc2)cc1 (configuration not stated), the inhibition is reported as 69.6% (active). Cc1ccc(NC(=O)C(=O)N/N=C/c2cccs2)cc1 was tested, and the inhibition was 0.5% (inactive). With O=C1NC(=O)/C(=C\c2ccc(-c3ccc(C(=O)O)cc3)o2)S1 the inhibition was 2.5% (inactive). In the case of CCc1c(C)nc2c(OC)cccc2c1Cl, the inhibition is reported as 2.1% (inactive). Cc1nc2ncccn2c1-c1csc(Nc2cccc(O)c2)n1 was tested, and the inhibition was 2.7% (inactive). With CCNc1nc(NS(=O)(=O)c2ccc(C)cc2)nc(SC)n1 the inhibition was 0.7% (inactive). In the case of COc1ccc(Cc2nnc(SCC(=O)N3CCN(c4ccccc4)CC3)o2)cc1, the inhibition is reported as -9.3% (inactive). In the case of O=C1NC(=O)N(c2ccccc2)C(=O)/C1=C\c1cccn1-c1cccc([N+](=O)[O-])c1, the inhibition is reported as 4.5% (inactive). O=C(c1ccc(N2CCN(C(=O)c3ccccc3F)CC2)cc1)c1cccc(F)c1 was tested, and the inhibition was 4.1% (inactive). In the case of CSCCNS(=O)(=O)c1ccc(NC(C)=O)cc1, the inhibition is reported as 1.1% (inactive). In the case of O=c1/c(=C/c2ccc(-c3ccccc3)o2)sc2nc3ccccc3n12, the inhibition is reported as -5.1% (inactive). For C=CCN1C(=O)/C(=C\c2ccc(-c3ccc([N+](=O)[O-])cc3)o2)C(=O)NC1=S, the inhibition was 25.4% (inactive). C/C(O)=C\C(N)=N/c1nc(C)cc(C)n1 was tested, and the inhibition was 2.7% (inactive). For COc1ccc(N=Cc2ccc(O)c(OC)c2)cc1, the inhibition was -0.9% (inactive). For COc1cc(C(=O)N2CCN(C3C4CC5CC(C4)CC3C5)CC2)cc(OC)c1OC (configuration not stated), the inhibition was 3.7% (inactive). With O=C(/C=C/c1ccco1)Nc1ccc(Cl)c(Cl)c1 the inhibition was 10.7% (inactive). With Brc1cccc(CN2CCN(C3CCN(Cc4ccccc4)CC3)CC2)c1 the inhibition was 3.4% (inactive). With N#Cc1ccc(N=Cc2cccc(O)c2O)cc1 the inhibition was -1.9% (inactive). With COc1ccc(C(=O)NCCn2ccc3ccccc32)cc1OC the inhibition was -4.9% (inactive). With O=c1c2ccc(Br)c3cccc(c32)c2nc3cccc4cccc(c43)n12 the inhibition was 2.3% (inactive). With O=[N+]([O-])c1ccc(C=Nc2ccc(Br)c(Cl)c2)s1 the inhibition was -1.9% (inactive). With Cc1ccc(S(=O)(=O)Nc2cc(C)c(O)c(Sc3ncn[nH]3)c2)cc1 the inhibition was 4.4% (inactive). In the case of O=C(O)C1Nc2c(cccc2[N+](=O)[O-])C2C=CCC12 (configuration not stated), the inhibition is reported as 79% (active). With O=C1/C(=C/c2ccccc2[N+](=O)[O-])SC(=S)N1c1cccc(Br)c1 the inhibition was 4.2% (inactive). With CCN1C(=O)N(COC(C)=O)C2C1N(COC(C)=O)C(=O)N2CC (configuration not stated) the inhibition was 3.5% (inactive). With Cc1ccc(C(=O)Nc2ccc(N3CCOCC3)c(Cl)c2)cc1C the inhibition was 5.9% (inactive). Cc1ccc(C=C2C(=O)NC(=S)N(c3ccccc3Cl)C2=O)o1 was tested, and the inhibition was 11.8% (inactive). In the case of COc1cc(/C=C2\NC(=S)NC2=O)c([N+](=O)[O-])cc1OC, the inhibition is reported as 13.3% (inactive). For Cc1ccc(-c2nc(-c3cc4cc([N+](=O)[O-])c(O)cc4oc3=O)cs2)cc1, the inhibition was -1.3% (inactive). For C=CCN1C(=O)/C(=C\c2cc3c(cc2Br)OCO3)SC1=S, the inhibition was 0.3% (inactive). Cc1ccc(OCC(=O)N/N=C\c2ccc(-c3ccc([N+](=O)[O-])cc3)o2)cc1 was tested, and the inhibition was -0.5% (inactive). O=C1NC(=S)S/C1=C/c1ccccc1OS(=O)(=O)c1ccccc1[N+](=O)[O-] was tested, and the inhibition was 1.4% (inactive). For O=C1NC(=S)N(c2ccccc2F)C(=O)/C1=C/c1ccc(I)o1, the inhibition was 91.2% (active). CCc1ccc(C=NC23CN4CN(CN(C4)C2)C3)s1 was tested, and the inhibition was -1.3% (inactive) and -8.8% (inactive). Brc1ccc(/C=N/n2c(-c3ccccc3)nnc2-c2ccccc2)cc1 was tested, and the inhibition was -2.7% (inactive). In the case of Cc1ccc(C)n1-c1ccc(O)c(C(=O)O)c1, the inhibition is reported as 100% (active). Cc1ccc(S(=O)(=O)/N=C2/C=C(S(=O)(=O)c3ccc(C)cc3)C(=O)c3ccccc32)cc1 was tested, and the inhibition was 20.6% (inactive). CC(=O)O[C@@]12CO[C@@H]1C[C@H](O)[C@@]1(C)C(=O)[C@H](O)C3=C(C)[C@@H](OC(=O)[C@H](O)[C@@H](NC(=O)OC(C)(C)C)c4ccccc4)C[C@](O)([C@@H](OC(=O)c4ccccc4)[C@H]21)C3(C)C was tested, and the inhibition was -0.3% (inactive). In the case of CCOC(=O)c1c(NC(=S)NCc2ccccc2)sc2c1CCC2, the inhibition is reported as 0% (inactive). CCOc1ccc2nc(Nc3nc(O)c(C)c(=O)[nH]3)nc(C)c2c1 was tested, and the inhibition was 0.7% (inactive). With CCOc1ccc2nc(Nc3nc(C)c(C)c(=O)[nH]3)nc(C)c2c1 the inhibition was 1.2% (inactive). For Cc1cc2n(n1)SC(Nc1ccccc1)N2 (configuration not stated), the inhibition was 61.5% (active). Cn1c(O)c(/C=C2/C=CC=N2)c(=O)n(-c2ccccc2)c1=S was tested, and the inhibition was 95.6% (active). With O=C(O)c1ccc(Cl)c(-c2ccc(/C=N\Nc3ccc([N+](=O)[O-])cn3)o2)c1 the inhibition was 8.7% (inactive). In the case of Cc1ccc(S(=O)(=O)/N=C2\C=C(n3cnc4ccccc43)C(=O)c3ccccc32)cc1, the inhibition is reported as 36.8% (inactive). O=C(Nc1ccc(-c2nc3ccccc3[nH]2)cc1)c1ccc(Br)o1 was tested, and the inhibition was 8.1% (inactive). With COc1cc(C(=O)O)c(-n2c(C)ccc2C)cc1OC the inhibition was 5% (inactive). In the case of CCOc1cccc(=O)c2c(C)oc(C)c12, the inhibition is reported as 1.6% (inactive). For CCCCOC(=O)c1c(NC(=O)C2C3CCC(C3)C2C(=O)O)sc2c1CCCC2 (configuration not stated), the inhibition was 0% (inactive). In the case of NC(=O)C1C(=O)Oc2ccccc2C1=O (configuration not stated), the inhibition is reported as 1.6% (inactive). Cc1cccc(C=Nc2ccccc2O)c1O was tested, and the inhibition was -0.6% (inactive). With CCCCOCCCNC(=O)N[C@@H](CC(C)C)C(=O)O the inhibition was 7.7% (inactive). In the case of O=C(Cn1c(O)c(N=NC(=O)c2ccc([N+](=O)[O-])cc2)c2ccccc21)Nc1ccccc1, the inhibition is reported as 0.9% (inactive). O=C(CCNS(=O)(=O)c1ccccc1[N+](=O)[O-])Nc1ccc(I)cc1 was tested, and the inhibition was 2% (inactive). With CCOc1cc(C=C2C(=O)c3ccccc3C2=O)ccc1OCc1ccc(Cl)cc1Cl the inhibition was 2% (inactive). O=c1[nH]c(=S)n(-c2cccc(Cl)c2)c(O)c1/C=C1/C=CC=N1 was tested, and the inhibition was 9% (inactive). For CCOc1ccc(N2C(=O)NC(=O)/C(=C\c3ccc(I)o3)C2=O)cc1, the inhibition was 5.3% (inactive). For CCCc1nc(SCC(=O)c2ccc(OC)cc2)c2c(=O)n(C)c(=O)n(C)c2n1, the inhibition was -2.4% (inactive). With COc1ccccc1/C=C1\SC(=S)N(NC(=O)Cc2ccccc2)C1=O the inhibition was 2.2% (inactive). With CCOc1ccccc1C=Nc1cc(Cl)cc(Cl)c1 the inhibition was -0.8% (inactive). O=C1N=c2ccccc2=C1c1sc(=O)n(-c2ccc(O)cc2)c1O was tested, and the inhibition was 0.6% (inactive). With Cc1ccc(NC(=O)C(=O)NCC(C)C)cc1 the inhibition was -6.8% (inactive). In the case of CCOc1ccc(Nc2ccc3noc4c3c2C(=O)c2ccccc2-4)cc1, the inhibition is reported as 3.7% (inactive). CCCOc1cccc(C(=O)Nc2ccc(Br)cc2C(=O)O)c1 was tested, and the inhibition was 2.6% (inactive). For O=C(O)CCCCCN1C(=O)C(=O)/C(=C(/O)c2ccccc2)C1c1ccc(F)cc1 (configuration not stated), the inhibition was 0.8% (inactive). For COc1cccc(N2C(=O)/C(=C/c3ccccc3[N+](=O)[O-])SC2=S)c1, the inhibition was 3% (inactive). In the case of CC(=O)c1ccc(N2C(=O)c3c(Cl)c(Cl)c(Cl)c(Cl)c3C2=O)cc1, the inhibition is reported as 1.4% (inactive). With O=c1/c(=C/c2ccc(-c3ccc([N+](=O)[O-])cc3Cl)o2)sc2nc3cc(Br)cnc3n12 the inhibition was 1% (inactive). For COc1ccc(/C=C2/SC(=O)N(CC(=O)Nc3ccc(C)c(C)c3)C2=O)cc1OC, the inhibition was 3.6% (inactive). For Cn1c(/N=C/c2c(O)ccc3ccccc23)nc2ccccc21, the inhibition was -12.4% (inactive). In the case of Cc1cccc(N2C(=O)/C(=C/c3ccccc3[N+](=O)[O-])SC2=S)c1, the inhibition is reported as 120% (active). O=C(CCCn1c(=O)c2sccc2n(Cc2ccc(F)cc2)c1=O)NCc1ccco1 was tested, and the inhibition was -8.3% (inactive). For Cc1ccc(N2C(=O)NC(=O)/C(=C\c3ccc(I)o3)C2=O)cc1, the inhibition was 5.4% (inactive). In the case of COc1ccc(Cn2c3nc4ccccc4nc3c3c(=O)n(Cc4ccco4)cnc32)cc1, the inhibition is reported as 2.5% (inactive). For C=CCN1C(=O)NC(=O)/C(=C\c2ccc(OCc3ccc(Cl)cc3)c(OC)c2)C1=O, the inhibition was 5.1% (inactive). For CCOc1cccc(=[O+]CC)c2c(C)oc(C)c12, the inhibition was 96.5% (active). With COc1cc(F)ccc1S(=O)(=O)N1CCCCCC1 the inhibition was -0.1% (inactive).
